Test results from PubChem BioAssay.
The source made the active and inactive calls.

Key:
[1] = binders of probe aFSTL3 on microarray, primary screen, stem cell growth factor project, biochemical, small-molecule microarray, fluorescence 635/667 (AID 1064); conditions: higher = more signal;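 also: measures binding of the biotinylated anti-FSTL3 antibody to printed compounds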
[2] = binders from COS7 lysate, DM2A8 probe, primary screen, torsin A project, cell lysate, small-molecule microarray, fluorescence 635/667 (AID 1065); conditions: higher = more signal, COS7 lysate expressing mutant human TOR1A
[3] = binders of probe aFGF2 on microarray, primary screen, stem cell growth factor project, biochemical, small-molecule microarray, fluorescence 635/667 (AID 1067); conditions: higher = more signal;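 also: measures binding of biotinylated aFGF2 protein to printed compounds on slides; z-score merges feature fluorescence and signal-to-noise across triplicate slides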
[4] = binders of probe aFGF10 on microarray, primary screen, stem cell growth factor project, biochemical, small-molecule microarray, fluorescence 635/667 (AID 1071); conditions: higher = more signal;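 also: score merges 667 nm spot intensity and signal to noise from triplicate slides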
[5] = target: Neurogenic locus notch homolog protein 2 (Homo sapiens) (UniProt Q04721); test: Notch2 binders on small-molecule microarrays, primary screen, biochemical, small-molecule microarray, 635 nm fluorescence, stem cell growth factors (AID 1073); conditions: Notch2 binding, higher = more signal
[6] = target: Pro-neuregulin-1, membrane-bound isoform (Homo sapiens) (UniProt Q02297); test: NRG1 binders on small-molecule microarrays, primary screen, psychiatric disease protein project, biochemical, small-molecule microarray, fluorescence 635/667 (AID 1075); conditions: NRG1 binding, 635 nm fluorescence, higher = more signal;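 also: score combines 667 nm spot fluorescence with signal to noise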
[7] = test system: Neuregulin-1 EGF-like domain; test: binders of neuregulin-1 EGF-like domain, primary screen, biochemical, small-molecule microarray, 635 nm fluorescence (AID 1081); conditions: small-molecule microarray binding, higher = more signal;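 also: binding of the protein to compounds printed on small-molecule microarray slides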
[8] = FRG1 promoter luciferase signal modulators, primary screen, FRG1 inhibition for FSHD, cell-based, C2C12 myotubes, firefly/Renilla luciferase, luminescence (AID 1084); conditions: higher = more signal, called active from +8 up or from −8 down
[9] = binders of probe aFST on microarray, primary screen, stem cell growth factor project, biochemical, small-molecule microarray, fluorescence 635/667 (AID 1086); conditions: higher = more signal;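 also: score merges 667 nm fluorescence with signal-to-noise of each printed compound spot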
[10] = binders of probe aHhip on microarray, primary screen, stem cell growth factor project, biochemical, small-molecule microarray, fluorescence 635/667 (AID 1087); conditions: higher = more signal;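 also: score merges spot fluorescence at 667nm with spot signal to noise ratio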
[11] = test system: PRMT1 (protein arginine N-methyltransferase 1); test: PRMT1 binders on small-molecule microarrays, primary screen, biochemical, small-molecule microarray, 635 nm fluorescence (AID 1088); conditions: small-molecule microarray binding, higher = more signal;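 also: binding of Prmt1 protein to compounds spotted on small-molecule microarray slides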
[12] = yeast growth modulation, basal conditions, primary screen, YJM789 clinical isolate, OD600, 24 h (AID 1089);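 also: growth of clinical yeast isolate S. cerevisiae YJM 789 seeded 1000 cells per well; test concentration not given here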; conditions: S. cerevisiae YJM789 growth, higher = more signal, called active from +8 up or from −8 down
[13] = fission yeast growth modulation, primary screen, strain 972, OD600, 24 h, no modulator (AID 1090);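 also: basal condition with compound alone and no growth modifier present; test concentration not given here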; conditions: S. pombe 972 growth, higher = more signal, called active from +8 up or from −8 down
[14] = S. cerevisiae growth modulation with rapamycin, primary screen, strain BY4716, OD600, 96 h (AID 1091); conditions: higher = more signal, called active from +8 up or from −8 down; also: test concentration not given here
[15] = target: Torsin-1A-interacting protein 2 (Homo sapiens) (UniProt Q8NFQ8); test: LULL1 binders on small-molecule microarray, primary screen, cell lysate, human LULL1 lysate, 635/667 nm fluorescence (AID 1092); conditions: hLULL1 lysate binding, 635 nm fluorescence, higher = more signal;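 also: probe is lysate of COS7 cells overexpressing human LULL1; score merges per-feature 667 nm fluorescence with signal-to-noise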
[16] = E. coli growth modulation, two-sided OD650, primary screen, E. coli filamentation project, strain DRC41, 24 h (AID 1093); conditions: OD650, 24 h, higher = more signal, called active from +8 up or from −8 down;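 also: MC1000 strain lacking acrAB efflux and sulA so SOS filamentation is blocked; test concentration not given here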
[17] = small-molecule microarray binders of probe aLefty2, primary screen, biochemical, biotinylated probe, 635/667 nm fluorescence (AID 1094); conditions: higher = more signal;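 also: score merges spot fluorescence near 667 nm with spot signal-to-noise ratio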
[18] = test system: Noggin (protein binding on small-molecule microarray); test: Noggin binders on small-molecule microarray, primary screen, biochemical, 635/667 nm fluorescence (AID 1095); conditions: 635 nm fluorescence, higher = more signal;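 also: score merges 667 nm feature fluorescence with signal to noise over triplicate slides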
[19] = target: Neurogenic locus notch homolog protein 3 (Homo sapiens) (UniProt Q9UM47); test: NOTCH3 binders on small-molecule microarray, primary screen, biochemical, 635/667 nm fluorescence (AID 1096); conditions: NOTCH3 binding, 635 nm fluorescence, higher = more signal
[20] = small-molecule microarray binders of probe aEGFR, primary screen, biochemical, biotinylated probe, 635/667 nm fluorescence (AID 1097); conditions: higher = more signal;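 also: probe is a biotinylated anti-EGFR antibody binding compounds printed on slides; score combines fluorescence near 667 nm and signal to noise of each spot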

Torsin-1A-interacting protein 2 (Homo sapiens), sequence (Q8NFQ8 whole entry, looked up): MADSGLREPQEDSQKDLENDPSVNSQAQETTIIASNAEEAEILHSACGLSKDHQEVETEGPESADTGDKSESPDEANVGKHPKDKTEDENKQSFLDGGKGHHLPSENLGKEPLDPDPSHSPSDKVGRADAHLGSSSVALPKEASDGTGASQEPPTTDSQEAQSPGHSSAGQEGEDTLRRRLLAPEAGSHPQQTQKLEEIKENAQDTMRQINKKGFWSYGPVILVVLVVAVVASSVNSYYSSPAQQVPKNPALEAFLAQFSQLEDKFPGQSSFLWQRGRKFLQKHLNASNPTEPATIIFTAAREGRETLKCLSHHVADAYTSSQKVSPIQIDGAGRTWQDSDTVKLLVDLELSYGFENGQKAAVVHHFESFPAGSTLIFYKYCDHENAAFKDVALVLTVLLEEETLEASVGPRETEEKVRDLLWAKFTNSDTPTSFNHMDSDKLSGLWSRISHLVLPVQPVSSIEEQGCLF
Neurogenic locus notch homolog protein 2 (Homo sapiens), sequence (Q04721 whole entry, looked up, canonical isoform): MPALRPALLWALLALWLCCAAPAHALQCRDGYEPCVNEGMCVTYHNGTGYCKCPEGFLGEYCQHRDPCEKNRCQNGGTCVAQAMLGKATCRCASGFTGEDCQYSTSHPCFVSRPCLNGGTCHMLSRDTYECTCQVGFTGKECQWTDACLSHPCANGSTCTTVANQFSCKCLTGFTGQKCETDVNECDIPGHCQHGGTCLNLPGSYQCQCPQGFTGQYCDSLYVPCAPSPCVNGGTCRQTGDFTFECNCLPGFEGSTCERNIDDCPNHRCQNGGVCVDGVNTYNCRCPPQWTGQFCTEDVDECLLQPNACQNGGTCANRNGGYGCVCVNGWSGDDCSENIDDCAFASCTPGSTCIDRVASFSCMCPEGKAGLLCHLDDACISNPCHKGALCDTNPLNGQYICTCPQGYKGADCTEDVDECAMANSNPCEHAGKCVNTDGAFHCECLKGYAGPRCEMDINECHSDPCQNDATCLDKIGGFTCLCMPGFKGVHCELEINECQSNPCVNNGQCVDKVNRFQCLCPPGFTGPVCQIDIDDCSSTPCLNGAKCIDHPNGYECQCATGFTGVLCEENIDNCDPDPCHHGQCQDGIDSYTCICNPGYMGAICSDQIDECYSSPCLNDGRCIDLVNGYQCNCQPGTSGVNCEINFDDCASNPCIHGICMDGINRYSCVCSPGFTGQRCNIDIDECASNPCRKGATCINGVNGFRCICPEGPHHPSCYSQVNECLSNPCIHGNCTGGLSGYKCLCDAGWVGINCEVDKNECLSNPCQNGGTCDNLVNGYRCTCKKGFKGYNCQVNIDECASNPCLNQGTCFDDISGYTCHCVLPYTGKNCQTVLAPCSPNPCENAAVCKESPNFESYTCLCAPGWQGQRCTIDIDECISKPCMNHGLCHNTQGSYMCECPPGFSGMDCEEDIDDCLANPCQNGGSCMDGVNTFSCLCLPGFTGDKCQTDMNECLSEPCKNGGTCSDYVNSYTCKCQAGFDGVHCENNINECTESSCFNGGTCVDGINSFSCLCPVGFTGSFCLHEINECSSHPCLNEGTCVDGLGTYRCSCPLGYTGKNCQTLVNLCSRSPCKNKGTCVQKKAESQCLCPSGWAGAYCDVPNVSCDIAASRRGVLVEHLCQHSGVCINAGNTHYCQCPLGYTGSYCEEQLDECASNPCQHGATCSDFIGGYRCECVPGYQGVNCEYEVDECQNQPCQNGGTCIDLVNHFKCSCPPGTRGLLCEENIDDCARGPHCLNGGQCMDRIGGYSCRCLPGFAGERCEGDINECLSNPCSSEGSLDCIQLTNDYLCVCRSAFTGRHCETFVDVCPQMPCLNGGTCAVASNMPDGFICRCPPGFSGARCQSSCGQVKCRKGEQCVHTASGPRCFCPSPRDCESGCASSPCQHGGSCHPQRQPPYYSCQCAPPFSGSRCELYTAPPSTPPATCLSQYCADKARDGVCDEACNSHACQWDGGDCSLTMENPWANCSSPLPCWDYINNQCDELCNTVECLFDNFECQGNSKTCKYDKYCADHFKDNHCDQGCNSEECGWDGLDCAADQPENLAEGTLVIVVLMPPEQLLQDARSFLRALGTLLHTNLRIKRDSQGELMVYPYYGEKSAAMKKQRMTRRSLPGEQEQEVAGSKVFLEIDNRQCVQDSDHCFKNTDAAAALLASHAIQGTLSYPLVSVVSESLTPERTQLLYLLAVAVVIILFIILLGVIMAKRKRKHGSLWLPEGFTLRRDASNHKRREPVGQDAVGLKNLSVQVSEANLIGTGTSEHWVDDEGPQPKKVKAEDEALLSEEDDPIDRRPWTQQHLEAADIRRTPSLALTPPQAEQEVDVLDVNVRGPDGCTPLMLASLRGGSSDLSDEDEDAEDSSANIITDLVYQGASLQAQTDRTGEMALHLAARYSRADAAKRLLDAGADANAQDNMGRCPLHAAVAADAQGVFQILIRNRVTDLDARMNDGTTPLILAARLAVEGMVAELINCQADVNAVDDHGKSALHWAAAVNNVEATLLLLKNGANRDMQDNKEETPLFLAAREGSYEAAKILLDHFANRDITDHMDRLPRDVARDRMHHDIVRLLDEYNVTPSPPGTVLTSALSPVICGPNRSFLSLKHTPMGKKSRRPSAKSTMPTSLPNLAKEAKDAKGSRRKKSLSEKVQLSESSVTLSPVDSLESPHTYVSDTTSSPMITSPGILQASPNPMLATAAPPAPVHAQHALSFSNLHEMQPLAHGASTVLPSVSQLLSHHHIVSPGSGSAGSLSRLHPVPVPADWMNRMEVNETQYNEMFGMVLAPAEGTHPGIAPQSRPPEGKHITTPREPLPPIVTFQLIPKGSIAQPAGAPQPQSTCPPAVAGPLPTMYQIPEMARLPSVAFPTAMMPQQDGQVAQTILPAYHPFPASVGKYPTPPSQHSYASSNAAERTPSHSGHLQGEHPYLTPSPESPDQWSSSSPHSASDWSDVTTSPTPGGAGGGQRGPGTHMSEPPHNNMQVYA
Pro-neuregulin-1, membrane-bound isoform (Homo sapiens), sequence (Q02297 whole entry, looked up, the tested form may be a part, canonical isoform): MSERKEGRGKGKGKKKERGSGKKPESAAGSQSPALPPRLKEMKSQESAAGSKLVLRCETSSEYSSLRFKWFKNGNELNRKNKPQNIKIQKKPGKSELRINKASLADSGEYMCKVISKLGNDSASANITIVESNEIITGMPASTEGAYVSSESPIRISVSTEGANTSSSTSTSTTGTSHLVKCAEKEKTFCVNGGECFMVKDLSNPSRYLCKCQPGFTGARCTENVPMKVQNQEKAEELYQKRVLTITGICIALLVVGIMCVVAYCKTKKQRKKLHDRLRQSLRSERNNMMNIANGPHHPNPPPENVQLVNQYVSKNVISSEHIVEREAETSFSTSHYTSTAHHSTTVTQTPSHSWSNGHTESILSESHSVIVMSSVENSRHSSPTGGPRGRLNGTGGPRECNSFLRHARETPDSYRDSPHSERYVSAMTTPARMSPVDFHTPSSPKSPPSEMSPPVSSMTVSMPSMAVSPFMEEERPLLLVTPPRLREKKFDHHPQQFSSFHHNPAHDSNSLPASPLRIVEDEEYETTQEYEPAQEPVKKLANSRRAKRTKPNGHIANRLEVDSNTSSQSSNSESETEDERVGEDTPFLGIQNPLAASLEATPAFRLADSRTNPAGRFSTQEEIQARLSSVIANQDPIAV

| SMILES | composite z-score [1] | composite z-score [2] | composite z-score [3] | composite z-score [4] | composite z-score [5] | composite z-score [6] | composite z-score [7] | z-score [8] | composite z-score [9] | composite z-score [10] | composite z-score [11] | z-score [12] | z-score [13] | z-score [14] | composite z-score [15] | z-score [16] | composite z-score [17] | composite z-score [18] | composite z-score [19] | composite z-score [20] |
| --- | --- | --- | --- | --- | --- | --- | --- | --- | --- | --- | --- | --- | --- | --- | --- | --- | --- | --- | --- | --- |
| CC(CCN1CCCc2nc(C)c(C)cc21)=NOC[C@@H](C)[C@H](OCc1ccccc1)C(C)C | -0.247 | -0.325 | -0.15 | -0.0055 | -0.766 | -0.162 | -0.995 | -0.14 (inactive) | -0.342 | 0.236 | -0.0185 | -2.02 (inactive) | -1.8 (inactive) | -0.788 (inactive) | 1.4 | -0.287 (inactive) | -0.286 | -0.187 | -0.763 | -0.183 |
| CCOC(=O)[C@H](Cc1ccccc1)NC(=O)CCC1CC(OC(=O)NCCc2ccc(F)cc2)CC2(CCCC(COC(=O)NCCOc3ccccc3)O2)O1 (stereo not given in full) | -0.493 | 1.34 | -0.129 | 0.813 | 1.17 | 0.843 | 1.03 | -0.997 (inactive) | 0.564 | 0.162 | 1.53 | -0.0952 (inactive) | 0.549 (inactive) | 0.0763 (inactive) | 2.18 | 0.384 (inactive) | -0.0907 | 0.492 | 1.07 | 0.0009 |
| CO[C@@H]1C=CCC(=O)N[C@@H](C)C(=O)OC[C@@H](NS(=O)(=O)c2ccc(C)cc2)[C@H](C)C=CCC(=O)OC[C@H]1C | -0.296 | 0.43 | -0.238 | 0.199 | -0.765 | -0.589 | -0.919 | -1.04 (inactive) | -0.0849 | 0.21 | 0.375 | -0.413 (inactive) | -0.266 (inactive) | -0.411 (inactive) | -1.35 | 0.0927 (inactive) | -0.15 | 0.98 | -0.381 | -0.123 |
| CC(CCN1CCCc2nc(C)c(C)cc21)=NOC[C@@H](O)COCc1ccco1 | 2.02 | 3.09 | 0.529 | 0.0131 | 0.164 | -0.0146 | 0.919 | 1.05 (inactive) | 2.79 | 3.19 | 1.53 | -1.86 (inactive) | 0.544 (inactive) | -0.831 (inactive) | 0.0346 | 0.798 (inactive) | 1.27 | 2.32 | 1.07 | 1.15 |
| CCCNC(=O)OC[C@H]1O[C@H](CCON=C[C@@H](NS(=O)(=O)c2ccc(C)cc2)[C@H](C)C=CCC(=O)OC)C=C[C@@H]1Oc1ccc(OC)cc1 | -0.341 | 0.724 | -0.0425 | -0.183 | -0.127 | -0.703 | -0.83 | -0.122 (inactive) | 0.118 | -0.0994 | 0.409 | -1.21 (inactive) | 0.331 (inactive) | -0.148 (inactive) | -0.0006 | -0.0353 (inactive) | -0.181 | 0.0599 | -0.0703 | -0.0443 |
| COC(=O)[C@H](C)NC(=O)CC=C[C@@H](C)[C@@H]1C=C[C@H](O)[C@@H](CO)O1 | -0.636 | 0.677 | -0.134 | 0.538 | 0.0931 | -0.419 | 0.655 | 0.439 (inactive) | 0.258 | -0.0645 | 0.854 | 0.351 (inactive) | 0.245 (inactive) | 0.358 (inactive) | 0.248 | 1.02 (inactive) | -0.0381 | 1.34 | 0.873 | 0.241 |
| CCCNC(=O)OC[C@H]1O[C@H](CCON=C2c3cc(OC)ccc3O[C@H](c3cccc(OC)c3)[C@H]2O)C=C[C@@H]1Oc1ccc(OC)cc1 | -0.231 | 0.768 | -0.0647 | 0.884 | 1.17 | 0.64 | 0.93 | 0.446 (inactive) | 0.167 | -0.0237 | 0.799 | -0.409 (inactive) | 0.464 (inactive) | 0.479 (inactive) | 0.972 | 0.8 (inactive) | 0.451 | 0.716 | 0.468 | 0.0897 |
| CC(=O)OC[C@H]1O[C@H](C#CCC2CCCCC2)C=C[C@@H]1OC(C)=O | -0.785 | 0.547 | -0.0739 | 0.494 | 0.207 | 0.833 | 0.828 | 1.23 (inactive) | -0.0607 | -0.0618 | 1.18 | 0.877 (inactive) | -15.5 (active) | -0.525 (inactive) | 1.17 | 1.1 (inactive) | -0.194 | 0.598 | 0.568 | 0.0698 |
| C[C@@H](c1ccccc1)N1C(=O)[C@H]2[C@H]3[C@H](O)[C@H](O)CC(=NOC[C@@H](O)COCc4ccco4)[C@H]3CC[C@H]2C1=O | -0.605 | 2.38 | -0.212 | -0.363 | -0.206 | -0.438 | 0.919 | 0.652 (inactive) | 0.039 | -0.0994 | 0.559 | 0.342 (inactive) | 0.453 (inactive) | -0.0348 (inactive) | -1.07 | -0.378 (inactive) | -0.0772 | 0.412 | -0.233 | -0.164 |
| COC(=O)[C@@H]1CC[C@H](C)[C@@H](c2ccc(Br)cc2)N1 | 1.1 | -0.288 | 0.0499 | 0.169 | -0.208 | 0.153 | -0.201 | -0.382 (inactive) | -0.155 | 0.842 | -2.1 | 0.826 (inactive) | 0.771 (inactive) | 1.08 (inactive) | 1.24 | 0.532 (inactive) | 0.195 | -0.265 | -1.19 | -0.044 |
